# Bioassay records from PubChem BioAssay.
# Pf growth 48h: inhibits P. falciparum growth in the first generation, 48 h. P. falciparum luciferase growth in erythrocytes, 48 h. Potency, µM (doses to about 28.7 µM), for inactives: at the highest dose activity change, negative = inhibition, hits mostly inhibitors. 310,000 tested, 5.9% active; note: potency is the fitted concentration of half-maximal effect; % is set by controls: 0 for no effect and ±100 for the full control effect
#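 Growth was read as firefly luciferase luminescence after a 48 h, 37 C, 5% CO2 exposure of compounds to reporter-bearing P. falciparum cultures (0.1% parasitemia, 2% hematocrit final) in Albumax-supplemented RPMI 1640.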
# Shiga toxin inh: blocks Shiga toxin action in Vero cells | inhibition, % at 38.7 µM | Vero cells, Shiga toxin protein synthesis inhibition reporter | 290,000 tested, 9.2% active | AID 2315; in the data active = inhibition mostly above about 28%, no sharp cut-off; inactive = mostly below about 43%; note: 0% is about no effect
# CHX counter: counter-screen hit for Shiga toxin inhibitors, cycloheximide | 300,000 tested, 12% active | max response, % | cell reporter, cycloheximide protein synthesis inhibition counterscreen | AID 2314; in the data active = max response mostly above about 13%, no sharp cut-off; inactive = mostly below about 14%; note: read at 38.3 µM for the half of the compounds with a filed dose; 0% is about no effect
# Sm TGR inh: blocks Schistosoma mansoni thioredoxin glutathione reductase. Q962Y6. purified TGR, DTNB reduction, TNB absorbance 405 nm. Potency, µM (series often up to 114 µM), for the others: top-dose activity change, negative = inhibition, usual class: inhibitors. 360,000 tested, 3% active; note: potency is the fitted concentration of half-maximal effect; % is set by controls: 0 for no effect and ±100 for the full control effect; nearly all actives have a fitted effect of over 60% in size
#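 TGR 20 nM + NADPH 100 uM (dispensed conc.), cpd preinc 15 min RT; start with NADPH (500 uM addition) then DTNB (15 mM addition). Kinetic TNB absorbance, 405 nm filter. Four-parameter Hill fit across titration.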
# NS1 inh: influenza NS1 inhibition; Potency, µM (doses to about 46.1 µM), without a hit: at the highest dose activity, positive = more growth; 270,000 tested, 0.4% active; calls by dose curve; note: potency is the fitted concentration of half-maximal effect; actives are rising curves; nearly all actives have a fitted effect of over 50% in size
#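 Growth recovery, yeast-based: influenza A NS1 expressed in S. cerevisiae causes slow growth, and suppressors are detected by OD600. The parent strain without NS1 is used as positive control.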
# Pf growth 96h: P. falciparum growth inhibition at 96 hours | P. falciparum luciferase reporter growth, 96 h | Potency, µM (doses to about 28.7 µM), for inactives: top-dose activity change, negative = inhibition, most hits filed as inhibitors | 320,000 tested, 6.9% active | AID 504834; note: potency is the fitted concentration of half-maximal effect; % is set by controls: 0 for no effect and ±100 for the full control effect
#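 Delayed-death screen, second-generation endpoint: infected erythrocytes, 2% hematocrit, 0.05% parasitemia final; 96 hours at 37 C, 5% CO2; luciferase detection reagent; luminescence decrease equals reduced growth.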
# * hit, by the source's call; i = inactive; ? = inconclusive; · = no result shown; + = active, no number. Rows were chosen to be rich in hits. Some 21% of all compounds tested hit in one or more screens of this group. Unless noted, calls come from the whole dose curve; as a rule, active = well fitted curve in the direction sought with a large enough effect; inconclusive = small, poorly fitted or top-dose-only effect, or another doubt; inactive = no such curve, though single readings can be large; an effect the other way counts as inactive or inconclusive.
SMILES,Pf growth 48h,Shiga toxin inh,CHX counter,Sm TGR inh,NS1 inh,Pf growth 96h
COc1ccc(OC)c(NC(=O)CCn2cccn2)c1,·,·,·,-2%,·,·
COc1ccc(CNC(=O)c2cccs2)cc1,-5%,23,4,-27%,-16%,·
NS(=O)(=O)c1ccc(NC(=O)COC(=O)CCC2CCCCC2)cc1,-2%,-7,-2,-13%,-7%,-30%
COc1ccc(CC(=O)O/N=C(\N)c2ccccn2)cc1,131%,75*,64*,-1%,1%,0%
Cc1ccc(-n2c(=O)c3ccc(C(=O)NCc4ccco4)cc3n(Cc3ccccc3Cl)c2=O)cc1,·,·,·,-19%,·,·
S=C(Nc1ccc(Cl)c(Cl)c1)NC1CCCCC1,13µM*,+,56*,2%,-30%,0%
COc1ccc(NC(=O)Nc2cccc(NC(C)=O)c2)c(OC)c1,11%,-7,1,16%,9%,12µM*
CCOc1ccc(-c2nc(CSCC(=O)NCc3ccc(C)cc3)c(C)o2)cc1,·,·,·,-22%,·,·
COc1cc(CN2CCCC(N3CCN(c4ccccc4C)CC3)C2)ccc1O (stereo not drawn),8.3µM*,5,-1,?,20%,55%
CCn1c(Sc2nc(C)nc3scc(-c4cccs4)c23)n[nH]c1=O,?,-5,-4,0%,-215%,7.4µM*
Cc1ccc(OCCCC(=O)N(C)CC(=O)Nc2ccccc2Cl)cc1,?,·,·,-7%,·,15%
CCCCCNCc1ccc(OCc2ccc(Cl)nc2)c(OC)c1,?,10,0,3%,-3%,?
COc1cccc(C2=Nn3c(nnc3-c3cc(OC)ccc3OC)SC2)c1,·,-2,-4,·,·,·
CCOC(=O)C1(Cc2ccc(OC)cc2)CCN(C(=O)Cn2cnnn2)CC1,2%,22,9,-33%,-5%,1.9µM*
C/C=C/c1ccc(OCCn2cncn2)c(OC)c1,21%,-5,-1,?,8%,-8%
Nn1c(SCc2ccc(Br)cc2)nnc1-c1ccncc1,4%,-4,-4,6%,-1%,-3%
CCc1nnc(NC(=O)c2ccc(S(=O)(=O)NCC(C)C)cc2)s1,9%,-1,-2,-15%,1%,1.7µM*
CN1CCN(c2nc3c(c(=O)n(C)c(=O)n3C)n2Cc2cccc3ccccc23)CC1,10µM*,-15,4,22%,?,·
O=C(c1ccc(S(=O)(=O)N2CCOCC2)cc1)N1CCCc2ccccc21,1%,15,22*,4%,21%,?
Cc1nc(SCCOc2ccc(F)cc2)c2ccccc2n1,49%,79*,25*,8%,·,-1%
O=C(c1ncn(Cc2ccccc2)c1C(=O)N1CCc2ccccc2C1)N1CCc2ccccc2C1,1.5µM*,·,·,?,·,?
Nc1nonc1NN=C1CCCCC1,27%,77,12*,-5%,3%,14%
O=c1nc(-c2ccccc2)c2cc(SC(F)F)ccc2[nH]1,?,2,3,42%,16%,-8%
Cc1ccc(OCc2cc(C(=O)NCc3ccc(OC(F)(F)F)cc3)no2)cn1,-6%,11,10,-8%,-17%,-8%
COC(=O)c1cc(C(=O)OC)cc(N2C(=O)CC(Sc3nc(C)cc(C)n3)C2=O)c1 (stereo not drawn),-9%,-15,-4,?,-7%,·
SMILES,Pf growth 48h,Shiga toxin inh,CHX counter,Sm TGR inh,NS1 inh,Pf growth 96h
NNC(=O)c1ccc(COc2ccc3c(c2)CCC3)o1,-3%,39,16,-12%,17%,?
Cc1ccc(C(=O)n2nc(C)c(S(=O)(=O)N3CCOCC3)c2C)cc1C,·,·,·,-13%,·,·
Cn1nc(C(F)(F)F)c(-c2cccc(C(F)(F)F)c2)c1NC(=O)Nc1ccc(F)cc1,0.93µM*,-2,2,0%,0%,1.3µM*
CC(=O)c1ccc(Nc2c3c(nc4ccccc24)CCCC3)cc1,?,-10,1,-6%,-8%,-25%
Cc1oc(-c2cccc(Cl)c2)nc1CSc1nncn2c1cc1occc12,·,·,·,-20%,·,·
CCN1c2ccccc2NC2N=C(OC)C(c3ccccc3)C21 (stereo not drawn),?,5,18*,-8%,-68%,·
COc1ccc(C(=O)NCCn2cc(SCC(=O)Nc3ccccc3)c3ccccc32)cc1OC,·,·,·,1%,·,·
CCNc1nc(N)c(C(=O)c2ccc(Cl)s2)s1,56%,130*,44*,-3%,-49%,?
COc1ccc(C2C3=C(CC(C)(C)CC3=O)Oc3ncn(CCO)c(=N)c32)cc1OC (stereo not drawn),·,-16,-3,4%,-1%,230%
Cc1ccc(S(=O)(=O)N2CCCCC2)cc1NC(=O)CN1CC=C(c2ccccc2)CC1,?,-6,-4,1%,14%,10µM*
O=C(/C=C/c1ccc(Br)cc1)NC(=O)c1ccccc1O,83%,46,32*,-4%,2%,?
O=C(O)c1ccc(NC(=O)c2ccc(COc3ccccc3)o2)cc1,13%,55,17,-9%,3%,52%
CC(C)(C)c1nc2c(Br)cc(Br)cc2c(=O)o1,12%,-14,-1,-10%,6%,0.37µM*
Cc1cccc(C(=O)Nc2cccnc2Cl)c1,56%,16,12*,2%,4%,?
O=C(/C=C/c1cccs1)N1CCN(c2ccc(F)cc2)CC1,?,15,6,-1%,-14%,?
Cc1cccc(N(CC(=O)NC2CCCC2)C(=O)c2csnn2)c1C,8%,4,-6,-1%,-1%,36%
COc1ccc(N2C(=NC(=O)c3ccc(Br)cc3)SC3CS(=O)(=O)CC32)cc1 (stereo not drawn),-17%,·,·,-10%,·,37%
CCOC(=O)N1CCc2c(sc(NC(=O)c3ccc(Cl)s3)c2C(N)=O)C1,?,-10,8,-27%,-131%,13µM*
O=C(NNC(=O)c1cc(O)c(O)c(O)c1)NC1CCCCC1,?,-14,-3,-36%,-8%,293%
Cc1cccc(C)c1NC(=O)NC1(C(=O)NCc2ccncc2)CCCCC1,5%,-6,-4,1%,7%,?
S=C(NCc1ccncc1)NC1CCCCC1,-6%,-8,1,2%,6%,6%
Cc1nc2cc([N+](=O)[O-])ccc2c(=O)n1-c1ccc(Br)cc1,13%,2,-2,?,-9%,13µM*
CC(=O)Nc1ccc(-c2nc3ccc(NC(C)=O)cc3o2)cc1,67%,79*,34*,2%,0%,35%
CCCn1cc(CN2CCC(n3nccc3NC(=O)CCOc3ccccc3)CC2)c(C)n1,2%,-8,3,-2%,-10%,?
CCOC(=O)c1ccc(S(=O)(=O)N2CCC(C(=O)NCc3ccccc3OC)CC2)cc1,?,·,·,1%,·,8.3µM*
